According to PubChem BioAssay (NCI):
This is part of a sample that, as a whole, favours compounds with a hit. Of some 83,000 tested, about 20% had one in any assay.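 Assay: single dose, 48 h. Readout: percent growth (0 = no net growth; negative = cell death). Active: <10.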 A number with no mark means an inactive call. The source made the active and inactive calls.

test system: A498 renal; assay: NCI-60 one-dose screen, 48 h (100 = growth as untreated, 0 = no growth, -100 = all killed); details: 10 µM unless noted
Method: Growth inhibition of the A498 human tumor cell line is measured as a screen for anti-cancer activity. Cells are grown in 96 well plates and exposed to the test compound for 48 hours. Compounds are tested at a single concentration, which is 10^-5 M for most compounds. The reported endpoint is percent growth (GI% or GIPRCNT), where numbers from 0 - 100% represent growth inhibition, and numbers from -100% - 0 represent cell death. For example, a value of 40 represents 60% growth inhibition. A value of 0 means no net growth occurred over the course of the experiment. A value of -40 indicates 40% of cells at the beginning of the experiment died by the end of the experiment. A value of -100 means all cells are dead at the end of the experiment.
NCI-60 Human Tumor Cell Lines Screen was performed using the standard one-dose NCI protocol, which is described in more detail at https://dtp.cancer.gov/discovery_development/nci-60/default.htm.
Compounds with GIPRCNT values below 10 were considered active. Activity score was based on GIPRCNT using the following formula: […]
Score is 0 for GIPRCNT values of 100 or above, 50 for GIPRCNT values of 0, and 100 for GIPRCNT values of -100.

| Compound | growth |
| --- | --- |
| CC(C)C[C@@H](C(=O)N[C@H](C(=O)OC1CCCC1)c1ccccc1)[C@H](O)C(=O)NO | 40.7% |
| CCc1cccc(Sc2cc(C(=O)N3Cc4ccc(OCCN(C)C)cc4C3)ccc2O)c1 | 42.2% |
| COCCCOc1cc(C[C@@H](C[C@H](N)[C@@H](O)C[C@H](C(=O)NCC(C)(C)C(N)=O)C(C)C)C(C)C)ccc1OC | 103% |
| C=CC1(C)C(O[Si](C)(C)C(C)(C)C)CC2C3OC(=O)NC31c1cccc3c1[C@H](C(=O)N3C)C2(C)C (stereo not given in full) | 62.6% |
| Cc1ccc(-c2nc(C(Cl)Cl)nc3cc(C)nn23)cc1 | -2.75% (active) |
| CSCCC(NC(=O)c1ccccc1)C(=O)N/N=C1\S/C(=C/c2ccc(Cl)cc2)C(=O)N1C (stereo not given) | 103% |
| COc1ccc(Cc2nnc(Nc3nc4ccccc4s3)s2)cc1 | 97.8% |
| COc1cccc(C(=O)OCC(O)C(=O)NC23CC4CC(CC(C4)C2)C3)c1 (stereo not given) | 96.9% |
| COc1ccc(C(c2cc(OC)c(OC)c(OC)c2)N2CCN(Cc3ccccc3)CC2)cc1 (stereo not given) | 51.9% |
| COc1ccc(OC)c(-c2cn3nc(-c4c[nH]c5ccc(Br)cc45)sc3n2)c1 | 86.1% |
| Cc1cc2nc(-c3c(-c4ccc(F)cc4)nc4sccn34)[nH]c2cc1C | 89.2% |
| N=C(N)SCc1cccc2c(CSC(=N)N)cccc12 | 87.2% |
| CCN(CC)S(=O)(=O)c1ccc(S(=O)(=O)N2CCC[C@@H](C(=O)N3CCN(C(=O)OC(C)(C)C)CC3)C2)cc1 | 27.8% |
| CCOC(=O)c1c(NC(=O)c2ccc(C(C)(C)C)cc2)sc2cc(O)ccc12 | 88.8% |
| S=c1ssnc1-c1cccs1 | 23.4% |
| CCOC(=O)NN1CC(O)=C(c2nc(-c3ccc(Br)cc3)cs2)C1=N | 93.4% |
| CC/C=C\C/C=C/C=C1/C(=O)C=C[C@@H]1C/C=C\CCCC(=O)OC | 109% |
| Cc1ccc(C)n1/C=C/n1c(C)ccc1C | 85.8% |
| Cc1ccc2[nH]c(=O)c3c(c2c1)OC(N)=C(C#N)C31C(=O)c2cccc3cccc1c23 (stereo not given) | 107% |
| CC(=O)N/C(=C1/OC(C(O)C(O)C(O)CO)CN1C)[P+](c1ccccc1)(c1ccccc1)c1ccccc1 (stereo not given) | 120% |

| Compound | growth |
| --- | --- |
| Nc1c(C(=O)Nc2ccccn2)sc2nc3c(cc12)C(O)CCC3 (stereo not given) | 3.12% (active) |
| CC/C(Cc1ccccc1)=C(\c1ccc(OCCN2CCCCCC2)cc1)c1ccc(OC(=O)NCc2ccccc2)cc1 | 82.5% |
| CN1CCN(Cc2cc(NC(=O)c3cccc(C#Cc4cccc5[nH]nc(N)c45)c3)cc(C(F)(F)F)c2)CC1 | 42.6% |
| COC(=O)Cc1nc(C#N)c(N(C)C)o1 | 125% |
| O=C1Nc2ccccc2C2c3cccn3-c3ccccc3N12 (stereo not given) | 73.9% |
| O=C1NC(=O)c2c1c1c3ccccc3[nH]c1c1oc3ccc(F)cc3c21 | -6.99% (active) |
| CCCCCCCCn1ccc2cc(NC(=O)Cn3cc(CN4CCN(CC)CC4)nn3)ccc21 | 90.5% |
| O=C(Cn1nnc([N+](=O)[O-])n1)c1ccccc1 | 48.6% |
| CC(/C=C1\SC(=S)N(CC(=O)NC(Cc2c[nH]c3ccccc23)C(=O)O)C1=O)=C\c1ccccc1 (stereo not given) | 107% |
| COc1ccc(C2=CN3CC=CCC3CC2=O)cc1 (stereo not given) | 93.7% |
| CCN(CC)CCOc1nc2c3ccc(Cl)cc3nn2c2ccccc12 | -12.2% (active) |
| CCN1CCN(CC(=O)Nc2nc3ccc(NCc4ccc(Br)cc4)cc3s2)CC1 | 88.8% |
| COc1ccc2c(c1)c(-c1nc(-c3cn(C)c4ncccc34)cs1)cn2CCO | 49.3% |
| COC(=O)C1=Nc2ccc(F)cc2/C1=C\c1sc(Nc2ccc(O)cc2)nc1O | 42.4% |
| COc1ncc2cc1NS(=O)(=O)c1cccc(c1)C(=O)NCC1=CC=C(S1)c1ncnc3c1SC2=C3C | -67.2% (active) |
| C#Cc1cccc(Nc2nc3ccc([N+](=O)[O-])cc3nc2Nc2cccc(C#C)c2)c1 | -20.3% (active) |
| CCCCCCCCCCCCCCCCOC(=O)c1c(C)[nH]c(/C=C2\N=C(c3ccc[nH]3)C=C2OC)c1C | 33.9% |
| O=c1[nH]cnc2c1C(c1ccc(Br)cc1)c1sc3c(F)cccc3c1O2 (stereo not given) | 104% |
| COc1cc(C#Cc2ccc(=O)oc2C#Cc2ccccc2)cc(OC)c1OC | 119% |
| CN(C)Cc1ccc(C(=O)Nc2ccc3ncnc(Nc4ccc(Oc5cccc(F)c5)c(Cl)c4)c3c2)cc1 | 19.2% |
